Compound activity: PubChem, The Scripps Research Institute Molecular Screening Center
The list is not random: actives were taken first. Their share in the collection is about 2.7%.
PAFAH1B2 inh: inhibitors of human PAFAH1B2; P68402; recombinant PAFAH1B2, FP-rhodamine activity probe, fluorescence polarization; inhibition, % at 3.39 µM; 340,000 tested, 1.2% active; AID 492953;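 active means inhibition above the mean of all tested compounds plus 3 SD, cut at about 24% in these data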;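 further: 0% = enzyme with DMSO and 100% = wells lacking PAFAH1B2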
Target sequence (P68402 whole entry, looked up): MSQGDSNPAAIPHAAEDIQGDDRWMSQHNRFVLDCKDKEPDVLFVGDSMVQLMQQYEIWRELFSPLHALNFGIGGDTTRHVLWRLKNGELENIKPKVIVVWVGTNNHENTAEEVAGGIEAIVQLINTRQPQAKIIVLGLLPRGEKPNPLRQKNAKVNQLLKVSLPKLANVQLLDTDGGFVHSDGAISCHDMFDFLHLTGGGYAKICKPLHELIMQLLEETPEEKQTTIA
PAFAH1B3 inh: inhibitors of human PAFAH1B3. Q15102. recombinant PAFAH1B3, FP-rhodamine probe, fluorescence polarization. inhibition, % at 3.39 µM. 340,000 tested, 0.28% active;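 active means inhibition above the screen-wide average of all tested compounds plus 3 SD, cut at about 25% in these data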;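 further: 0% = enzyme with DMSO only and 100% = wells lacking PAFAH1B3 protein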
PAFAH2 inh: inhibitors of human PAFAH2; Q99487; recombinant PAFAH2, FP-rhodamine activity probe, fluorescence polarization; inhibition, % at 3.39 µM; 340,000 tested, 0.99% active; AID 492956;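 active means inhibition above the mean over all tested compounds plus 3 SD, cut at about 30% in these data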;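 further: inhibitors block probe labeling of enzyme so polarization drops; 0% = enzyme with DMSO and 100% = wells lacking PAFAH2 protein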
pPAFAH FP inh: inhibitors of human plasma PAF acetylhydrolase (pPAFAH); Q13093; 330,000 tested, 1.5% active; recombinant pPAFAH, FP-rhodamine probe fluorescence polarization; inhibition, % at 3.39 µM;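 active means inhibition above the mean inhibition across the screen plus 3 SD, cut at about 25% in these data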;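 further: inhibitors block binding of the rhodamine activity-based probe so polarization drops; 0% = enzyme with DMSO and 100% = wells lacking pPAFAH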
Target sequence (Q13093 whole entry, looked up): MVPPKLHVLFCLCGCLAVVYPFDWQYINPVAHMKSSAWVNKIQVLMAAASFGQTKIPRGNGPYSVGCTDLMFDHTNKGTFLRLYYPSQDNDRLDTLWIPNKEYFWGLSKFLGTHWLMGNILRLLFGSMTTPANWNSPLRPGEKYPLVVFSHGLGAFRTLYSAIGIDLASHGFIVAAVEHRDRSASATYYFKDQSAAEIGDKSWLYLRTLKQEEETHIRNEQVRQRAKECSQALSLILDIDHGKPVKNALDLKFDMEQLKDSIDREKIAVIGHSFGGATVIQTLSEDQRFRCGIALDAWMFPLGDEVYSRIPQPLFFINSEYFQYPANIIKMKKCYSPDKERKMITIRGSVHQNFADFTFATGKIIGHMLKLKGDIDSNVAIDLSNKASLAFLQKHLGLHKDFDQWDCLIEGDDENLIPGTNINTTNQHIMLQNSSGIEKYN
TCR-CD3 inh: inhibitors of human TCR-CD3 interaction | 360,000 tested, 0.37% active | inhibition, % at 9.4 µM | AID 651800 | TAMRA-labeled TCR probe fluorescence, biochemical; in the data active means inhibition above about 19%;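 further: recombinant mutant TCR 2C K166C tagged with TAMRA read by polarization; 0% = receptor in buffer alone and 100% = receptor with positive control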
pPAFAH FP conf: pPAFAH (human) inhibition, confirmed; recombinant pPAFAH, FP-Rh probe fluorescence polarization; shares compounds with pPAFAH FP inh; 2,300 tested, 72% active; inhibition, % at 3.39 µM; AID 463230;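 active means mean inhibition of the triplicate above the hit cutoff set for the earlier primary screen, cut at about 25% in these data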;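 further: 0% = enzyme with DMSO and 100% = wells lacking pPAFAH enzyme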
The depositor's hits bear a star; · = no result shown.

SMILES | PAFAH1B2 inh | PAFAH1B3 inh | PAFAH2 inh | pPAFAH FP inh | TCR-CD3 inh | pPAFAH FP conf
COc1ccc(NS(=O)(=O)c2cc(NC(=O)c3ccccn3)ccc2OC)cc1Br | -3 | 10 | -3 | -1 | -8 | ·
O=C1NN(c2ccc(F)c(Cl)c2)C(=O)/C1=C\c1cccc(OC(=O)c2cccs2)c1 | 42* | 12 | 34* | 40* | 5 | 41*
COc1ccc(NS(=O)(=O)c2ccc(N/N=C(\C)c3ccncc3)c([N+](=O)[O-])c2)cc1 | 7 | 17 | 0 | 57* | 1 | 55*
CC(=N)c1c(O)c2ccccc2oc1=O | 5 | 3 | 2 | 63* | -4 | 1
CCc1ccc2nc(SCC(=O)N3CC(=O)Nc4ccccc43)c(C#N)cc2c1 | -3 | 4 | -4 | 0 | -5 | ·
CC(C)(C)c1cc(NCCCn2ccnc2)n2ncc(-c3ccc(Cl)cc3)c2n1 | 0 | 5 | 4 | 39* | 1 | 19
O=C(COC(=O)c1cc(Cl)cc(Cl)c1)NCc1ccco1 | 2 | 4 | 5 | 10 | 1 | ·
COc1ccc(C(C)(O)c2nc(-c3cccs3)cs2)cc1 (stereo unspecified) | · | · | · | · | 1 | ·
CCc1c(C)nc2ncnn2c1N1CCCC(C(=O)NCc2ccco2)C1 (stereo unspecified) | -1 | -7 | 1 | 57* | 3 | 4
O=S1(=O)N=C(N/N=C/c2ccccn2)c2ccccc21 | 1 | 16 | 2 | 76* | -3 | 2
O=C(O)CCCNc1cc(N2CCN(C(=O)c3ccco3)CC2)c2noc3c2c1C(=O)c1ccccc1-3 | 14 | 18 | 21 | 57* | 79* | 31*
CCOC(=O)Cn1c(=O)oc2cc(S(=O)(=O)Nc3ccc(N(CC)CC)cc3C)ccc21 | 5 | -2 | 2 | 55* | 0 | 53*
Cc1cc(C(C#N)c2ccc(Cl)cc2)c(Cl)cc1NC(=O)c1cc(I)cc(I)c1O (stereo unspecified) | 11 | 11 | 13 | 47* | -6 | 41*
Cc1ccc(N2C(=O)C3CCC(C)(C2=O)C3(C)C)cc1 (stereo unspecified) | -2 | 0 | 8 | -1 | 1 | ·
O=C(O)C1CCN(C(=O)CSc2nc3ccccc3c(=O)n2-c2ccc(Cl)cc2)CC1 | 0 | 0 | 0 | -3 | 1 | ·
Cc1ccc(NS(=O)(=O)c2ccc(N3CCN(c4ccc(O)cc4)CC3)c([N+](=O)[O-])c2)c(C)c1 | 3 | 1 | 17 | 57* | 0 | 46*
CCOC(=O)Cc1cc(=O)n(-c2nc3ccccc3s2)[nH]1 | 1 | 4 | 31* | 41* | 16 | -3
O=C1c2ccccc2-c2onc3ccc(NCc4ccco4)c1c23 | 105* | 104* | 121* | 82* | · | 104*
Fc1ccc(Nc2ccnc(Nc3ccc(F)cc3)n2)cc1 | 9 | 6 | 2 | 12 | 1 | ·
Cc1ccc(C)n1/N=C1/NC(=O)CS1 | 2 | 21 | 39* | 39* | 8 | 18
COc1cc2c(ccc3cc(OC)c(OC)c(O)c32)cc1O | 13 | 23 | 15 | 39* | 39* | 22
Cc1noc(C)c1COC(=O)c1cccc(S(=O)(=O)N2CCOCC2)c1 | 3 | 5 | -6 | 5 | -3 | ·
Cc1ccc2sc(NNC(=O)c3cc(=O)c4ccccc4o3)nc2c1C | 9 | 15 | 6 | 15 | -10 | ·
CC(C)Cc1nnc(NC(=O)c2ccc3c(c2)NC(=O)C(C)S3)s1 (stereo unspecified) | 1 | 9 | -4 | 2 | 13 | ·
O=C(CSc1ccccc1Cl)c1ccco1 | 0 | 10 | 8 | 4 | -3 | ·
SMILES | PAFAH1B2 inh | PAFAH1B3 inh | PAFAH2 inh | pPAFAH FP inh | TCR-CD3 inh | pPAFAH FP conf
O=C(NN1C(=O)/C(=C/C=C/c2ccco2)SC1=S)c1ccncc1 | · | · | · | 72* | 16 | 16
Cc1cccc(C)c1NC(=O)CN(C)C(=O)CSC(=S)N1CCCC1 | 0 | 7 | -1 | 0 | -1 | ·
COc1ccc(C(=O)N/N=C/c2ccc(OC)c(COc3ccccc3)c2)cc1 | -2 | -1 | 1 | 8 | 5 | ·
CCN=C1NC(c2ccc(F)cc2)C(C(=O)OC)=C(C)N1Cc1ccccc1C(F)(F)F (stereo unspecified) | · | · | · | · | 6 | ·
COc1cc(C(=O)NCCCN2CCCC2=O)cc(Br)c1OCc1ccccc1 | -1 | -7 | -11 | 79* | -5 | 9
CN(C)C(=O)N1CCN(C(=O)[C@H](CCc2ccccc2)NC(=O)[C@H]2O[C@@H](n3cnc4c(N)ncnc43)[C@H](O)[C@@H]2O)CC1 | · | · | · | · | 4 | ·
Cc1cccc(NS(=O)(=O)c2csc(C(N)=O)c2)c1 | 3 | 9 | -3 | 2 | 3 | ·
O=C(COC(=O)C1CC2C=CC1C2)NCCc1ccccc1 (stereo unspecified) | 2 | 9 | 3 | 1 | -4 | ·
CN1CCS/C1=C/C=C1/SC(=S)N(Cc2ccccc2)C1=O | 2 | 10 | 26 | 36* | 1 | 27*
COc1ccc(-n2c(CCc3ccccc3)nnc2SCC(=O)NCc2ccccc2)cc1 | 6 | -4 | 1 | 11 | 2 | ·
Cc1ccc(S(=O)(=O)NCCCCC(NC(=O)OC(C)(C)C)C(=O)O)cc1 (stereo unspecified) (tested in a mixture with another compound) | 5 | 0 | -2 | 3 | -2 | ·
Cc1cccc(N/N=C/c2ccc(O)c(O)c2O)c1 | -3 | 8 | 7 | 45* | 6 | 44*
O=C1Nc2ccc(Br)cc2C1(O)c1ccccc1 (stereo unspecified) | 1 | 8 | -2 | -5 | 4 | ·
CCCCn1c(SCC(=O)c2ccc(O)c(O)c2)nc2ccsc2c1=O | 15 | 2 | 28 | 42* | · | 88*
O=C(/C=C/c1ccco1)NC(=S)Nc1ccc(C(=O)O)cc1 | 2 | 13 | 0 | 39* | 11 | 7
CCCSc1nc2sc3c(c2c(=O)[nH]1)CCN(Cc1ccccc1)C3 | 0 | 7 | 10 | 14 | · | ·
COc1cc(/C=C2\N=C(c3ccccc3)OC2=O)ccc1OCc1c(C)no[n+]1[O-] | 3 | -1 | 1 | 4 | 5 | ·
Cc1ccc(S(=O)(=O)N2[C@@H](c3ccccc3)C(C(=O)O)=CC[C@H]2c2ccc3c(c2)OCO3)cc1 | 14 | 8 | -3 | 9 | 4 | ·
C[C@H]1CN([C@@H](C)CO)C(=O)c2cccc(NS(=O)(=O)c3ccc(F)cc3)c2O[C@H]1CN(C)Cc1ccc(Cl)c(Cl)c1 | 3 | -4 | 2 | 37* | 9 | 46*
CSc1nc(N(C)CCO)c2sc3nc(-c4ccco4)c4c(c3c2n1)CCC4 | 6 | -1 | 4 | 40* | · | 4
Cc1nn(-c2ccccc2)c(Cl)c1/C=N/Nc1ccc(S(=O)(=O)Nc2ccccc2C(=O)O)cc1[N+](=O)[O-] | 13 | 10 | 26 | 47* | 0 | 78*
